A selection: hits, their analogues and other compounds. The true share with any hit is near 19%.
TDP1 cell CPT: DT40-hTDP1 cell growth loss with CPT. chicken DT40 Tdp1-/-;hTDP1 cells + 20 nM CPT, ATP luminescence, 48 h. Potency, µM (top dose mostly 46.2 µM), without a hit: at the highest dose activity change, negative = growth inhibition, hits mostly inhibitors. hit rate 12% among 420,000. AID 686979; further: potency means the concentration at half of the fitted maximal effect; on the % scale 0 is the no-effect control and ±100 the full control effect; nearly all actives have a fitted effect of over 55% in size
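Chicken DT40 Tdp1-/- cells complemented with human TDP1, 400 cells/well, exposed to compounds plus 20 nM camptothecin for at least 48 h at 37 C; viability read as ATP content by CellTiter-Glo luminescence.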
TGFb inhibitor: TGF-b pathway inhibition | HepG2 CAGA-GFP TGF-b/SMAD3 reporter, GFP fluorescence, 18 h; TGF-beta stimulated, 500 pg/mL final | Potency, µM (series often up to 46.1 µM), for inactives: at the highest dose activity, negative = inhibition, actives largely listed as inhibitors | hit rate 1.2% among 410,000; further: potency means the concentration at half of the fitted maximal effect; on the % scale 0 is the no-effect control and ±100 the full control effect; nearly all actives have a fitted effect of over 65% in size
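GFP signal (ex488/em500-530) from TGF-beta-stimulated HEPG2 CAGA-GFP cells, 500 pg/mL final, 18 h at 37 degrees C in DMEM plus 1% FBS, normalized to unstimulated and DMSO-stimulated controls.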
TDP1 cell noCPT: qHTS for Inhibitors of human tyrosyl-DNA phosphodiesterase 1 (TDP1): qHTS in cells in absence of CPT; Potency, µM (doses to about 46.2 µM), for inactives: at the top dose activity change, negative = growth inhibition, hits mostly inhibitors; hit rate 15% among 420,000; DT40 Tdp1-/- hTDP1 cells, no CPT, ATP luminescence, 48 h; further: potency means the concentration at half of the fitted maximal effect; on the % scale 0 is the no-effect control and ±100 the full control effect; nearly all actives have a fitted effect of over 55% in size
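Chicken DT40 Tdp1-/- cells stably complemented with human TDP1 were seeded at 400 cells/well with DMSO in place of 20 nM camptothecin. After compound pinning, cells grew at least 48 hr at 37 °C; viability read by CellTiter-Glo luminescence.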
S-ASM inh: human S-ASM enzyme inhibition; Potency, µM (highest dose often 57.5 µM), inactives show at the top dose activity change, negative = inhibition, hits mostly inhibitors; hit rate 0.006% among 340,000; placental ASM, HMU-PC fluorogenic substrate, 60 min; AID 504937; further: potency means the concentration at half of the fitted maximal effect
Target sequence (P17405 47-631 limits assumed): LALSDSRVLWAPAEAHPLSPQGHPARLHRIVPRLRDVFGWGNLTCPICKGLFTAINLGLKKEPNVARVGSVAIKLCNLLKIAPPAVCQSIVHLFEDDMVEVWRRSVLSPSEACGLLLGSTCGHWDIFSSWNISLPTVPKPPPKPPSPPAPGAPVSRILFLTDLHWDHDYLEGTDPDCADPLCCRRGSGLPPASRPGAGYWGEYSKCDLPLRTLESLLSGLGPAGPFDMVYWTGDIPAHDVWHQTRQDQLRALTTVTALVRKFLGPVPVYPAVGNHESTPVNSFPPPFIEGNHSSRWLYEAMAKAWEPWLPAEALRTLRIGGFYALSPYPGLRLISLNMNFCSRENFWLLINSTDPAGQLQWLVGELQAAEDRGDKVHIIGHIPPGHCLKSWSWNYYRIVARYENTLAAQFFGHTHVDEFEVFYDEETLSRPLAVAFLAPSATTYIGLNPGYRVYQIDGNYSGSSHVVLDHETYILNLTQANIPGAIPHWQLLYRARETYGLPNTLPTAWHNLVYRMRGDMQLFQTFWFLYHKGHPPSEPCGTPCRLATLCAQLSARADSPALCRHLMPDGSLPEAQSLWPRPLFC
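HMU-PC0 cleavage (9 uM final) by human placental ASM, 60 min at 37 °C following 10 min compound exposure at RT; stopped at pH 10, fluorescence Ex 386/Em 447 nm.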
IL1B secr inh: inhibitors of inflammasome signaling (IL-1 beta secretion); activity change, % at 57.5 µM; THP-1 LPS/ATP IL-1B secretion, AlphaLISA, 16 h; active compounds read low; AID 743279; hit rate 4.7% among 360,000; in the data active means activity change below about -50%; inconclusive means mostly about -30% to -49%; further: on the % scale 0 is the no-effect control and ±100 the full control effect
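THP-1 cells pretreated 1 hr with compounds (up to 57.5 uM final), then stimulated with LPS (250 ng/mL final) plus ATP (1.25 mM final); secreted IL-1B measured by AlphaLISA after 16 hr, decreased signal indicating inhibition.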
HepG2 viability: counter-screen for TGF-b inhibitors: cytotoxicity in HepG2 cells; HepG2 CAGA-GFP viability, ATP luminescence, 18 h; Potency, µM (top dose mostly 46.1 µM), for inactives: at the highest dose activity change, negative = cytotoxicity, most hits filed as cytotoxic; hit rate 0.76% among 410,000; further: potency means the concentration at half of the fitted maximal effect
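CellTiter-Glo luminescence gave cytotoxicity after 18 hours at 37 degrees C. The cells were HepG2 CAGA-GFP in 1% FBS DMEM, stimulated with 500 pg/mL TGF-beta after compound addition. %Activity was normalised to no-cell wells (complete cell-killing) and DMSO (no toxicity), and curves were fitted and classified.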
An asterisk follows results filed as active; u = inconclusive; x = no result shown. Unless noted, the call rests on the fitted dose curve; in most records, active means well fitted curve in the direction sought with a large enough effect; inconclusive means small, poorly fitted or top-dose-only effect, or another doubt; inactive means no such curve, though single readings can be large; an effect the other way counts as inactive or inconclusive.

SMILES	TDP1 cell CPT	TGFb inhibitor	TDP1 cell noCPT	S-ASM inh	IL1B secr inh	HepG2 viability
O=C(Nc1ccc2oc(-c3ccc4ccccc4c3)nc2c1)c1ccc2c(c1)OCCO2	5.8µM*	-11%	8.2µM*	51%	1	-7%
O=C(/C=C\c1ccco1)Oc1cccc2cccnc12	0.58µM*	3.2µM*	0.65µM*	0%	-165*	-74%
Cc1ccc(C(NC(=O)N2CCOCC2)=C(Cl)Cl)cc1F	6.5µM*	u	16µM*	3%	-101*	-42%
COC(=O)C1=CN(c2ccc(C(C)(C)C)cc2)C(N)=C(C#N)C1c1ccccc1F (stereo not drawn)	u	x	21µM*	x	20	x
COc1cc(NC(=O)[C@@H]2CCCN(S(=O)(=O)c3cccc4cccnc34)C2)cc(OC)c1OC	10µM*	-14%	13µM*	3%	0	0%
O=C(O)c1ccccc1C(=O)Nc1ccccc1	2%	-23%	-2%	2%	-1	-5%
CC(=O)NS(=O)(=O)c1ccc(NC(=O)c2ccc(NC(=O)c3cccs3)cc2)cc1	1%	-2%	19%	0%	-21	14%
COC(=O)c1nnn(CC(=O)Nc2c(C)cccc2C)c1N	-1%	0%	15%	x	x	-11%
COc1ccc(CCC(=O)NCc2ccc3c(c2)CCN3C(=O)c2ccc(C)cc2)cc1	u	-1%	21µM*	x	x	-2%
O=C(Cc1cccc(NC(=O)C2CCCN(C(=O)C3CCCCC3)C2)c1)Nc1ccc(C(=O)N2CCOCC2)cc1 (stereo not drawn)	3%	1%	-1%	3%	-20	-22%
Cc1cccc(-n2cnc3c(sc4nc(N5CCOCC5)c5c(c43)CCCC5)c2=O)c1	u	33%	21µM*	5%	u	3%
O=C(NCc1cccnc1)[C@@H]1CC=C[C@@H]2CCN(C3CCCCC3)C(=O)[C@@H]21	-5%	-22%	2%	x	x	4%
CCOc1ccc(NC(=O)CC2C(=O)N(c3ccccc3)C(=O)N2C2CCCC2)cc1 (stereo not drawn)	u	0%	-11%	x	x	-8%
COc1ccc(-c2cn3nc(N4CCCC(C(=O)Nc5ccc(C)c(C)c5)C4)sc3n2)cc1 (stereo not drawn)	u	0%	12µM*	x	x	-12%
O=C(Nc1nc(-c2ccc(S(=O)(=O)N3CCCC3)cc2)cs1)C1COc2ccccc2O1 (stereo not drawn)	9.2µM*	7%	7.3µM*	-3%	-29	-9%
Cc1nc(Nc2cccc(O)c2)c2oc3ccccc3c2n1	u	-3%	13µM*	-9%	11	-34%
O=C(NCCc1cccc(C(F)(F)F)c1)C1CCC(=O)N(C2CC2)C1 (stereo not drawn)	14%	21%	-20%	5%	4	15%
O=C(OCc1cn([C@H]2CN(Cc3cccs3)[C@@H](c3ccc(Cl)cc3)C[C@@H]2O)nn1)c1ccccc1	u	-14%	-26%	x	18	-10%
Cc1ccc(-n2c(C)c3c(C)nnc(C)c3c2C)cc1N	21µM*	-11%	u	8%	18	-3%
Cc1ccc(S(=O)(=O)C(CNS(=O)(=O)c2ccc(F)c(C(F)(F)F)c2)c2ccco2)cc1 (stereo not drawn)	u	u	u	x	x	-55%
O=C(COC(=O)c1ccc(S(=O)(=O)N2CCCCC2)cc1)NCc1ccccc1	-6%	-11%	-25%	3%	8	-6%
COc1ccc(N(C(=O)c2snc(C(N)=O)c2N)C(C(=O)NC2CCCC2)c2cccs2)c(OC)c1 (stereo not drawn)	u	3%	21µM*	435%	0	-1%
COC(=O)c1cnc(NCc2ccc(F)cc2)c2ccccc12	-29%	u	u	x	x	-14%
CCN(CC(=O)Nc1cc(Cl)ccc1C)C(=O)C1CC1	3%	-13%	1%	3%	6	11%
CCOC(OCC)c1cn(Cc2ccc(C(=O)c3ccccc3)cc2)nn1	23µM*	u	23µM*	1%	41	-18%
SMILES	TDP1 cell CPT	TGFb inhibitor	TDP1 cell noCPT	S-ASM inh	IL1B secr inh	HepG2 viability
O=C(c1sccc1-c1ccccc1)N1CCN(S(=O)(=O)c2ccccc2)CC1	u	-2%	23µM*	-2%	6	26%
CN(C)c1ccc(-c2ccnc3c2CC(C)(C(=O)Nc2cccc(N(C)C)c2)O3)cc1 (stereo not drawn)	u	14%	-22%	x	16	-6%
NC(=S)n1[nH]c(-c2ccc([N+](=O)[O-])cc2)c(N=Nc2cccc(Cl)c2)c1=O	8.2µM*	u	6.5µM*	-6%	u	-43%
O=C(c1cccc(S(=O)(=O)NCCOc2ccccc2)c1)N1CCN(c2ncccn2)CC1	26µM*	19%	23µM*	-1%	26	1%
NC(=O)c1ccccc1NC(=S)NC(=O)CCc1ccccc1	3.7µM*	0%	2.6µM*	11%	11	0%
COC(=O)C1=C(C(=O)OC)SC2(S1)C(C(=O)OC)=C(C(=O)OC)SC1=C2c2cc(C)ccc2NC1(C)C	21µM*	-25%	15µM*	-4%	-21	-3%
CCN(C(=O)c1cc(S(=O)(=O)N2CCc3ccccc32)cn1C)c1cccc(C)c1	u	u	13µM*	x	x	-23%
COc1cccc(CNc2nc3cc(-c4cccc(C(F)(F)F)c4)sc3c(=O)n2C)c1	-26%	-28%	-39%	x	37	-13%
Cc1ccc(C2=NN(C(=O)c3ccccc3F)C(c3ccccc3F)C2)cc1 (stereo not drawn)	21µM*	-12%	21µM*	-7%	-16	-20%
Cc1ccc(NC(=O)c2oc3ccc(S(=O)(=O)N4CCCCCC4)cc3c2C)cc1Cl	-12%	17%	-7%	x	x	-2%
CCNC(=O)c1cc2c(c(-c3cccc(-c4cc5ccccc5o4)c3)n1)[C@H](CCO)N(C(=O)NC(C)C)C2	21µM*	x	9.2µM*	x	-23	x

Compound activity as filed in PubChem BioAssay.
